Like-named read-outs stand apart in the source and are kept apart here. About 3,200 (25%) of roughly 13,000 compounds showed an effect of 50% or more. Some of the results follow.
Test system: P. falciparum stage V gametocytes
Set-up: BacTiter-Glo ATP luminescence viability of purified stage V gametocytes in 384-well plates, per cent inhibition versus DMSO
Details: 48 h, 5 µM, inhibitor

Row | Structure (SMILES) | % Inhibition [%] | % Inhibition (% Inhibition) [%]
1 | O=C(/C=C/c1ccc(Cl)c(Cl)c1)NC1CCN(Cc2ccc(O)cc2)C1 (centres unmarked) [TCMDC-141739] | 26.39 | 
2 | CC(C)c1sc(N2CCN(C)CC2)nc1C(=O)NCCc1cccc(Cl)c1 [TCMDC-134297] | 6.593 | 
3 | O=C(C(=O)c1ccc(Nc2ccnc3cc(-c4ccccn4)ccc23)cc1)c1ccccc1 [TCMDC-138204] | -8.545 | 
4 | CS(=O)(=O)NCCCNCc1cccc(-c2ccc(-c3nc4ccc(C(F)(F)F)cc4[nH]3)cc2)c1 [TCMDC-133079] | -16.43 | 
5 | CCNc1cc(C)nc(Nc2ccc(NC(=O)c3ccco3)cc2)n1 [TCMDC-124982] | -6.858 | 
6 | Cc1cccc2[nH]c(-c3cccc(-c4ccc(NC(=O)Nc5ccc(Cl)cc5)cc4)c3)nc12 [TCMDC-133177] | 12.12 | 
7 | CC(C)(C)c1ccc(S(=O)(=O)Nc2cc(Cl)ccc2Cn2ccc(N3CCNCC3)nc2=O)cc1 [TCMDC-132581] | 5.996 | 
8 | CCc1c(CCNCCCC(C)CCNCCc2ccc(OC)c(OC)c2CC)ccc(OC)c1OC (centres unmarked) [TCMDC-132065] | 107.6 | 
9 | COc1cc(F)c2ncc(Cl)c(CCN3CCC(NCc4ccc5c(n4)NC(=O)CO5)CC3)c2c1 [TCMDC-135621] | -16.17 | 
10 | CN1CCC(Oc2ccc(CN3CC[C@H](NC(=O)c4ccc(Cl)c(Cl)c4)C3)c3ccccc23)C1 (some centres unmarked) [TCMDC-140271] | 51.75 | 
11 | O=C(NC1CCCCC1)C1CCCN(C(=O)c2ccc(O)c(-c3ccc(Cl)c(Cl)c3)c2)C1 (centres unmarked) [TCMDC-140884] | 5.577 | 
12 | Cc1cc(C(=O)NC2CCN(CC3(c4ccccc4)CCCCC3)CC2)on1 [TCMDC-124832] | 67.12 | 
13 | COc1cc2nc(N3CCN(c4cc(C)ccc4C)CC3)nc(N)c2cc1OC [TCMDC-125298] | -12.09 | 
14 | Cc1cc(CNCCCCCNCc2ccc(Cl)cc2)ccc1O [TCMDC-140411] | 48.45 | 
15 | CCOc1ccc2nccc([C@@H](O)[C@@H]3C[C@@H]4CCN3C[C@@H]4CC)c2c1 [TCMDC-123483] |  | -64.91
16 | COc1cc(NC(=O)N2CCOC(CCN3CCC4(CCc5ccccc54)CC3)(c3ccc(Cl)c(Cl)c3)C2)cc(OC)c1 (stereo not drawn) [TCMDC-135338] | -0.7672 | 
17 | CN1CCN(c2ccc3nccc(CCN4CCC(NCc5ccc6c(n5)NC(=O)CO6)CC4)c3n2)CC1 [TCMDC-141580] | 8.776 | 
18 | O=C(NC1CCC(CN2CCC(c3c[nH]c4ccccc34)CC2)CC1)c1cc(-c2cccc(Cl)c2)n(-c2ccc(Cl)cc2Cl)n1 (centres unmarked) [TCMDC-140353] | -7.21 | 
19 | COc1cccc(CN2CCCC(CCC(=O)Nc3ccc(C(F)(F)F)cc3)C2)c1O (centres unmarked) [TCMDC-124616] | -32.93 | 
20 | Cc1ccc(NC(=O)c2cnc(N3CCN(c4ccncc4)CC3)c(Cl)c2)cc1 [TCMDC-134603] | 7.543 | 
21 | N#Cc1ccc(N[C@@H](CC2CCCCC2)C(=O)NCc2cc(Cl)cc(Cl)c2)c2ccccc12 [TCMDC-136626] | 13.09 | 
22 | CC(=O)N(Cc1nc(-c2cc(C(F)(F)F)cc(C(F)(F)F)c2)cs1)c1c(C)cccc1C [TCMDC-135641] | 20.05 | 
23 | CN(C)CCNc1nccc(N2CCc3ncnc(Nc4ccc(OCc5cccc(F)c5)c(Cl)c4)c3C2)n1 [TCMDC-135405] | 71.57 | 
24 | COC(=O)c1ccc(CC(C)NCC(O)c2ccc3ccc4ccccc4c3c2)cc1 (stereo not drawn) [TCMDC-131429] | 28.11 | 

Row | Structure (SMILES) | % Inhibition [%] | % Inhibition (% Inhibition) [%]
25 | CNC(=O)c1cc(S(=O)(=O)N2CCN(c3ccccn3)CC2)cs1 [TCMDC-124847] | 78.13 | 
26 | CCOC(=O)[C@H](Cc1cccc2ccccc12)NC(=O)[C@H](CCC(=O)OC(C)(C)C)NC(=O)c1ccc(N(C)Cc2cnc3nc(N)nc(N)c3n2)cc1 [TCMDC-137288] | 41.06 | 
27 | CCCCCCN1CCC(CNCc2cccc(Cl)c2)CC1 [TCMDC-141678] | 45.32 | 
28 | CCNc1cc(C(=O)N[C@@H](Cc2ccccc2)[C@H](O)CNC2CCSCC2)cc(N2CCCC2=O)c1 [TCMDC-134686] | 19.67 | 
29 | CN(C)CCOc1cc(NC(=O)Nc2ccc(-c3ccncc3)c(Cl)c2)ccc1I [TCMDC-139135] | 19.45 | 
30 | O=C(/C=C/c1ccc(Cl)c(Cl)c1)NCCCCCN1CCC(NC(=S)Nc2cccc(Cl)c2)CC1 [TCMDC-135899] | -1.091 | 
31 | N#Cc1cccc(NC(=O)Nc2cccc(-c3cccc(-c4nc5ccc(F)cc5[nH]4)c3)c2)c1 [TCMDC-133197] | -38 | 
32 | COc1cc(C(=O)Nc2cccc(-c3cn4cccc(C)c4n3)c2)cc(OC)c1OC [TCMDC-123644] | 23.2 | 
33 | COc1ccc(C2CCN(CCCCNC(=O)c3ccc(NC(=O)c4ccc(Cl)cc4)cc3)CC2)c(C)c1 [TCMDC-138359] | -1.308 | 
34 | CC(CN1CCN(C)CC1)C(=O)Nc1ccc(-c2cccc(-c3nc4ccc(C(F)(F)F)cc4[nH]3)c2)cc1 (stereo not drawn) [TCMDC-137149] | 40.39 | 
35 | COc1ccc(CNCC2CCC(CNCCc3ccccc3)CC2)cc1Cl (centres unmarked) [TCMDC-140364] | -22.08 | 
36 | CN(CCO)Cc1cccc(-c2ccc(NC(=O)c3cccc(C#N)c3)cc2)c1 [TCMDC-132671] | -45.65 | 
37 | O=C(/C=C/c1cccc(F)c1)NC1CCC(CN2CCC(c3c[nH]c4ccccc34)CC2)CC1 (centres unmarked) [TCMDC-139698] |  | 74.99
38 | CCn1c(-c2nonc2N)nc2c(-c3cc4ccccc4s3)ncc(C(=O)N3CCC(N)C3)c21 (stereo not drawn) [TCMDC-135281] | 101.1 | 
39 | CCOc1cc2ncnc(Nc3ccc(OCc4c(F)cccc4F)c(OC)c3)c2cc1OCC [TCMDC-131911] | 15.37 | 
40 | Fc1ccccc1COc1ccc(Nc2ncnc3ccc(I)cc23)cc1Cl [TCMDC-138627] | 9.829 | 
41 | Cc1nc(C)c(-c2ccc(Oc3ccc(OC(F)(F)F)cc3)cc2)c(OC(=O)c2ccc(CN(C)C)cc2)c1Cl [TCMDC-137382] | 68.19 | 
42 | Oc1ccc(CCNCCCCCNCCCc2ccc(Cl)cc2)cc1O [TCMDC-131279] | 112.4 | 
43 | O=C(/C=C/c1ccc(Cl)c(Cl)c1)NCCCCCN1CCC(c2c[nH]c3c(-c4ccccc4)cccc23)CC1 [TCMDC-139399] | 108 | 
44 | CN(C)Cc1ccc(-c2ccc3ccnc(N)c3c2)cc1 [TCMDC-136790] | 60.33 | 
45 | N#Cc1c(Cl)cccc1Oc1ccc(S(=O)(=O)NC2CCC(CN3CCC(c4c[nH]c5ccccc45)CC3)CC2)cc1 (centres unmarked) [TCMDC-140175] |  | 1.176
46 | O=C(Nc1ccc(-c2nc3ccccc3[nH]2)cc1)c1ccc(S(=O)(=O)N2CCc3ccccc32)cc1 [TCMDC-125713] | -13.88 | 
47 | Cc1cccc2nc(-c3ccc(-c4ccc(CNCCCN5CCCC5=O)cc4)s3)[nH]c12.O=C(O)C(F)(F)F [TCMDC-132755] | 11.61 | 
48 | COc1cc(NC(=O)c2cc3c(C)nn(-c4cccc(C(F)(F)F)c4)c3s2)cc(OC)c1OC [TCMDC-123615] | -65.38 | 

Row | Structure (SMILES) | % Inhibition [%] | % Inhibition (% Inhibition) [%]
49 | CCCN(CCC)C(=O)c1cc(C(=O)N[C@@H](Cc2ccccc2)[C@H](O)CNC2CC2)cc(N2CCCCS2(=O)=O)c1 [TCMDC-138892] | 8.102 | 
50 | COc1ccccc1CN1CCC(CNC(=O)c2cc(-c3cccc(C(F)(F)F)c3)cs2)C1.O=C(O)C(F)(F)F (centres unmarked) [TCMDC-134450] | -43.84 | 
51 | c1cc(CN2CCN(c3ccncc3)CC2)cc(-c2cccc(-c3nc4ccccc4[nH]3)c2)c1 [TCMDC-132923] | 40.29 | 
52 | CC1(CCCCN2CC=C(c3c[nH]c4ccccc34)CC2)C(=O)Nc2ccccc21 (stereo not drawn) [TCMDC-140717] | -30.41 | 
53 | CN1CCC(C(=O)N(Cc2ccc(-c3ccc(CNCCc4ccc(S(C)(=O)=O)cc4)cn3)cc2)Cc2ccc3c(c2)OCO3)CC1 [TCMDC-141505] | 98.95 | 
54 | CSc1nccc(-c2ccc(S(=O)(=O)NC3CCC(CN4CCC(c5c[nH]c6ccccc56)CC4)CC3)s2)n1 (centres unmarked) [TCMDC-131237] |  | 110.6
55 | CSc1nccc(-c2ccc(S(=O)(=O)NC3CCC(CN4CCC(c5c[nH]c6ccccc56)CC4)CC3)s2)n1 (centres unmarked) [TCMDC-131236] |  | 106.4
56 | Cc1c(CC(=O)NCCC2CCN(CCCCCNC(=O)/C=C/c3ccc(Cl)c(Cl)c3)CC2)sc2ccc(Cl)cc12 [TCMDC-140008] | 19.89 | 
57 | Cc1cc2c3c(N)nc(N)nc3ccc2n1C(C)C [TCMDC-137864] | -11.65 | 
58 | N#Cc1cccc(NC(=O)Nc2ccc(-c3csc(-c4nc5ccccc5[nH]4)c3)cc2)c1 [TCMDC-133188] | 30.15 | 
59 | Clc1ccc(-c2ccc(CNCCCN3CCCC3)cc2)cc1 [TCMDC-140148] | 75.83 | 
60 | CCOCCCn1c(=N)c(C(=O)NC(C)c2ccccc2)cc2c(=O)n3cccc(C)c3nc21 (centres unmarked) [TCMDC-124348] | 9.74 | 
61 | O=C(Cn1c(CCc2cccc(F)c2F)nc(=O)c2ccccc21)N(CCCN1CCCC1)Cc1ccc(-c2ccc(C(F)(F)F)cc2)cc1 [TCMDC-141055] | 113.5 | 
62 | Cc1ccc(/C=C/C(=O)NC2CCC(CN3CCC(c4c[nH]c5ccccc45)CC3)CC2)cc1C (centres unmarked) [TCMDC-139769] |  | 39.49
63 | O=C(CCCCCNC(=O)c1ccc(O)c(-c2ccc(Cl)c(Cl)c2)c1)NCc1cccc(C(F)(F)F)c1 [TCMDC-140831] | 18.4 | 
64 | Nc1nc(N)c2c(ccc3nn(Cc4cccnc4)cc32)n1 [TCMDC-137968] | -0.02415 | 
65 | CCNc1cc(C(=O)N[C@@H](Cc2ccccc2Cl)[C@H](O)CNC2CCCCC2)cc(N2CCCCS2(=O)=O)c1 [TCMDC-135223] | 16.84 | 
66 | O=C(/C=C/c1cccc(F)c1)NC1CCC(CN2CCC(c3c[nH]c4ccccc34)CC2)CC1 (centres unmarked) [TCMDC-139713] |  | 90.71
67 | CCOc1ccc2nc3cc([N+](=O)[O-])ccc3c(N)c2c1 [TCMDC-125852] | 122.1 | 
68 | Cc1ccc2nc(Cl)c3cc(C(=O)NCCCN4CCCC4)sc3c2c1 [TCMDC-125000] | 29.06 | 
69 | CC(=O)Nc1ccc(C(=O)Nc2cccc(-c3cccc(-c4nc5c(C)cccc5[nH]4)c3)c2)cn1 [TCMDC-136830] | -4.811 | 
70 | Fc1cc(Cl)ccc1Nc1ccnc2cc(-c3scnc3CNCCN3CCOCC3)ccc12 [TCMDC-138442] | 15.08 | 
71 | Cc1cccc2[nH]c(-c3cccc(-c4ccc(NC(=O)c5ccncc5)cc4)c3)nc12 [TCMDC-136966] | 61.29 | 
